Active and inactive are the calls of the source. Rule for the calls, unless noted: active = hit-call score of the fitted dose curve at least 0.9, where 1 is the maximum; inactive = score below 0.9.
Target: Peroxisome proliferator-activated receptor gamma (Homo sapiens) (UniProt P37231)
Test: OT_PPARg_PPARgSRC1_1440: Odyssey Thera (OT) 24-hour Protein-Complementation Assay for Peroxisome Proliferator-activated Receptor Gamma/ SRC-1 Co-activator (AID 2283388; active = hit-call score of the fitted dose curve at least 0.9, where 1 is the maximum;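 note: nuclear to cytoplasmic ratio of reconstituted Venus YFP fluorescence in fixed imaged cells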)
Conditions: not given
Procedure, shortened: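 Transient HEK293T, YFP fragments 1-158/159-239 (mutant IFP1/IFP2) fused to PPARg/SRC-1; 24 h dosing; fix 4% formaldehyde, Draq5; Opera imaging 488/635 nm; N/C ratio, gain vs DMSO.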

Peroxisome proliferator-activated receptor gamma (Homo sapiens), sequence (P37231 whole entry, looked up): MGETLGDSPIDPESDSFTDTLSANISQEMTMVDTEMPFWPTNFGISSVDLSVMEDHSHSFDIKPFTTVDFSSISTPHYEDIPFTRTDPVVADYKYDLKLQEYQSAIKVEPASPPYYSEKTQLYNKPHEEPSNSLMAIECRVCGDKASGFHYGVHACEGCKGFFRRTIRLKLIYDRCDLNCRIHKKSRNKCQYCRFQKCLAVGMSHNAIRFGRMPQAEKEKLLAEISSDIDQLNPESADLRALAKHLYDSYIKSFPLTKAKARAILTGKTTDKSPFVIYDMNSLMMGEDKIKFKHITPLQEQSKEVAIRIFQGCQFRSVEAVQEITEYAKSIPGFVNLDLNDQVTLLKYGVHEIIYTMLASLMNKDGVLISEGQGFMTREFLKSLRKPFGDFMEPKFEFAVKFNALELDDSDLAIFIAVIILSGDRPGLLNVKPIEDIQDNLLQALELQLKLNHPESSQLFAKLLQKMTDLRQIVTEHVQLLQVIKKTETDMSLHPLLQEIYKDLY

| Structure (SMILES) | outcome |
| --- | --- |
| CCOP(=S)(OCC)Oc1ccc([N+](=O)[O-])cc1 | inactive |
| C=C(C)[C@H]1Cc2c(ccc3c2O[C@@H]2COc4cc(OC)c(OC)cc4[C@@H]2C3=O)O1 | inactive |
| CCOP(=O)(NC(C)C)Oc1ccc(SC)c(C)c1 (stereo not given) | inactive |
| COc1ccc(C(=CC(=O)N2CCOCC2)c2ccc(Cl)cc2)cc1OC | inactive |
| CC1(C(=O)Nc2ccc(O)c(Cl)c2Cl)CCCCC1 | inactive |
| C[N+]1(C)CCCCC1 | inactive |
| CN(C)NC(=O)CCC(=O)O | inactive |
| CN(C)[C@@H]1C(=O)C(C(N)=O)=C(O)[C@@]2(O)C(=O)C3=C(O)c4c(O)cccc4[C@@](C)(O)[C@H]3[C@H](O)[C@@H]12 | inactive |
| Cc1ccn2nc(S(=O)(=O)Nc3c(F)cccc3F)nc2n1 | inactive |
| CCOC(=O)COc1cc(-c2nn(C)c(OC(F)F)c2Cl)c(F)cc1Cl | inactive |
| COP(=O)(NC(C)=O)SC (stereo not given) | inactive |

Read-out: not listed separately
Test: CEETOX_H295R_11DCORT: CeeTox H295R High-throughput Steroidogenesis Assay for 11-Deoxycortisol (11DCORT) (AID 2283432);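 for AC50: 11-deoxycortisol secreted into the medium measured by LC-MS/MS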
Conditions: actives raise or lower the signal
Procedure, shortened: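 H295R cells; 10 uM forskolin prestim 48 h; compound in 0.1% DMSO 48 h; media extracted with MTBE; 11-deoxycortisol by LC-MS/MS, 7-point standard curve; gain/loss vs DMSO baseline; viability by MTT in same wells.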

| Structure (SMILES) | outcome | AC50 |
| --- | --- | --- |
| CCCSP(=O)(OCC)SCCC | inactive |  |
| CNC(=O)ON=C(C)SC | inactive |  |
| CNc1cnn(-c2cccc(C(F)(F)F)c2)c(=O)c1Cl |  | 11.5 µM (active) |
| CCNc1nc(Cl)nc(NC(C)(C)C#N)n1 | inactive |  |
| CCOP(=S)(OCC)Oc1ccc([N+](=O)[O-])cc1 |  | 2.57 µM (active) |
| CCOP(=O)(NC(C)C)Oc1ccc(SC)c(C)c1 (stereo not given) |  | 24 µM (active) |
| COc1ccc(C(=CC(=O)N2CCOCC2)c2ccc(Cl)cc2)cc1OC | inactive |  |
| CCOC(=O)COc1cc(-c2nn(C)c(OC(F)F)c2Cl)c(F)cc1Cl | inactive |  |
| COP(=O)(NC(C)=O)SC (stereo not given) | inactive |  |

Read-out: not listed separately
Test: CEETOX_H295R_OHPREG: CeeTox H295R High-throughput Steroidogenesis Assay for OH-Pregnenolone (OHPREG) (AID 2283434)
Conditions: actives raise or lower the signal
Procedure, shortened: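 Secreted 17alpha-hydroxypregnenolone measured by HPLC-MS/MS after liquid-liquid extraction. Human adrenal H295R cells received 48 h forskolin (10 uM) stimulation before 48 h chemical exposure at 0.1% final DMSO; MTT viability in same wells; bidirectional fit against DMSO.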

| Structure (SMILES) | outcome | AC50 |
| --- | --- | --- |
| C#CCC1=C(C)C(OC(=O)C2C(C=C(C)C)C2(C)C)CC1=O (stereo not given) | inactive |  |
| CCCSP(=O)(OCC)SCCC | inactive |  |
| C[Si](Cn1cncn1)(c1ccc(F)cc1)c1ccc(F)cc1 | inactive |  |
| CNC(=O)ON=C(C)SC | inactive |  |
| CNc1cnn(-c2cccc(C(F)(F)F)c2)c(=O)c1Cl | inactive |  |
| CCCSP(=O)(OCC)Oc1ccc(Br)cc1Cl (stereo not given) | inactive |  |
| CSc1nc(NC(C)C)nc(NC(C)C)n1 | inactive |  |
| CNC(=O)ON=C(SC)C(=O)N(C)C | inactive |  |
| CCNc1nc(Cl)nc(NC(C)(C)C#N)n1 | inactive |  |
| CC(COc1ccc(Oc2ccccc2)cc1)Oc1ccccn1 (stereo not given) | inactive |  |
| COc1cccc(C(=O)NN(C(=O)c2cc(C)cc(C)c2)C(C)(C)C)c1C | inactive |  |
| CCc1cccc(C)c1N(C(=O)CCl)C(C)COC (stereo not given) | inactive |  |
| CN(C)C(=O)Nc1cccc(C(F)(F)F)c1 | inactive |  |
| CCCCN(CC)c1c([N+](=O)[O-])cc(C(F)(F)F)cc1[N+](=O)[O-] | inactive |  |
| CCOP(=S)(OCC)Oc1ccc([N+](=O)[O-])cc1 | inactive |  |
| CCOP(=O)(NC(C)C)Oc1ccc(SC)c(C)c1 (stereo not given) |  | 13.9 µM (active) |
| COc1ccc(C(=CC(=O)N2CCOCC2)c2ccc(Cl)cc2)cc1OC | inactive |  |
| CC1(C(=O)Nc2ccc(O)c(Cl)c2Cl)CCCCC1 |  | 7.52 µM (active) |
| CN(C)NC(=O)CCC(=O)O | inactive |  |
| CCOC(=O)COc1cc(-c2nn(C)c(OC(F)F)c2Cl)c(F)cc1Cl | inactive |  |

Read-out: not listed separately
Test: CEETOX_H295R_OHPROG: CeeTox H295R High-throughput Steroidogenesis Assay for OH-Progesterone (OHPROG) (AID 2283435);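 for AC50: 17alpha-hydroxyprogesterone secreted into medium measured by HPLC-MS/MS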
Conditions: actives raise or lower the signal
Procedure, shortened: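 Medium steroid levels read by LC-MS/MS after 48 h chemical treatment (0.1% DMSO) of human adrenal H295R cells that had been forskolin-primed (10 uM, 48 h). Gain or loss fitted against DMSO; MTT cytotoxicity checked per well.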

| Structure (SMILES) | outcome | AC50 |
| --- | --- | --- |
| C#CCC1=C(C)C(OC(=O)C2C(C=C(C)C)C2(C)C)CC1=O (stereo not given) | inactive |  |
| CCCSP(=O)(OCC)SCCC | inactive |  |
| C[Si](Cn1cncn1)(c1ccc(F)cc1)c1ccc(F)cc1 | inactive |  |
| CNC(=O)ON=C(C)SC | inactive |  |
| CNc1cnn(-c2cccc(C(F)(F)F)c2)c(=O)c1Cl | inactive |  |
| CCCSP(=O)(OCC)Oc1ccc(Br)cc1Cl (stereo not given) | inactive |  |
| CSc1nc(NC(C)C)nc(NC(C)C)n1 | inactive |  |
| CNC(=O)ON=C(SC)C(=O)N(C)C | inactive |  |
| CCNc1nc(Cl)nc(NC(C)(C)C#N)n1 | inactive |  |
| CC(COc1ccc(Oc2ccccc2)cc1)Oc1ccccn1 (stereo not given) | inactive |  |
| CCc1cccc(C)c1N(C(=O)CCl)C(C)COC (stereo not given) | inactive |  |
| CN(C)C(=O)Nc1cccc(C(F)(F)F)c1 |  | 52.6 µM (active) |
| CCCCN(CC)c1c([N+](=O)[O-])cc(C(F)(F)F)cc1[N+](=O)[O-] | inactive |  |
| CCOP(=S)(OCC)Oc1ccc([N+](=O)[O-])cc1 |  | 0.39 µM (active) |
| COc1ccc(C(=CC(=O)N2CCOCC2)c2ccc(Cl)cc2)cc1OC | inactive |  |
| CC1(C(=O)Nc2ccc(O)c(Cl)c2Cl)CCCCC1 |  | 9.28 µM (active) |
| CN(C)NC(=O)CCC(=O)O | inactive |  |
| CCOC(=O)COc1cc(-c2nn(C)c(OC(F)F)c2Cl)c(F)cc1Cl | inactive |  |
| COP(=O)(NC(C)=O)SC (stereo not given) | inactive |  |

Read-out: not listed separately
Test: CEETOX_H295R_ANDR: CeeTox H295R High-throughput Steroidogenesis Assay for Androstenedione (ANDR) (AID 2283436)
Conditions: actives raise or lower the signal
Procedure, shortened: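 Medium from 48 h chemical-treated H295R adrenal cells was extracted with MTBE and androstenedione measured by LC-MS/MS. Activity was fit in both directions relative to DMSO. Cytotoxic concentrations were re-tested after dilution until MTT viability reached ≥70%.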

| Structure (SMILES) | outcome | AC50 |
| --- | --- | --- |
| CCCSP(=O)(OCC)SCCC | inactive |  |
| CNC(=O)ON=C(SC)C(=O)N(C)C | inactive |  |
| CC(COc1ccc(Oc2ccccc2)cc1)Oc1ccccn1 (stereo not given) | inactive |  |
| CCOP(=O)(NC(C)C)Oc1ccc(SC)c(C)c1 (stereo not given) |  | 50 µM (active) |
| COc1ccc(C(=CC(=O)N2CCOCC2)c2ccc(Cl)cc2)cc1OC | inactive |  |
| CCOC(=O)COc1cc(-c2nn(C)c(OC(F)F)c2Cl)c(F)cc1Cl | inactive |  |

— PubChem BioAssay (EPA / NIEHS)
